Experimental findings from PubChem BioAssay (NCI) are described below.

This is part of a sample that, as a whole, favours compounds with a hit. Of some 83,000 tested, about 20% had one in any assay.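 In brief: 96-well plates, 48 h treatment, single concentration, percent growth endpoint.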 Values without a mark were called inactive. Active and inactive are the calls of the source. The calls were made as follows: active = growth percent below 10; inactive = the rest.

Among the test systems are DU-145 prostate; K-562 leukemia; MALME-3M melanoma; MDA-MB-231 breast; RXF 393 renal; SF-268 CNS; SF-295 CNS; SF-539 CNS; UACC-257 melanoma; M14 melanoma; HCT-15 colon; HT29 colon; SNB-75 CNS; SNB-19 CNS; U251 CNS; PC-3 prostate; SK-MEL-5 melanoma; UACC-62 melanoma; LOX IMVI melanoma; SK-MEL-28 melanoma.
What all share (experiment): NCI-60 one-dose screen, 48 h (100 = growth as untreated, 0 = no growth, -100 = all killed)
Common to all, as to details: 10 µM unless noted

Turning to `O=C(N/N=C/c1c[nH]c2ccccc12)Nc1ccccc1Cl`, the growth with DU-145 prostate is 6.12% (active); with K-562 leukemia, 12.2%; with MALME-3M melanoma, 33.3%; with MDA-MB-231 breast, 16.5%; in the assay on RXF 393 renal, -36.1% (active); with SF-268 CNS, 7.97% (active). The growth with SF-295 CNS is -37.1% (active); in the assay on SF-539 CNS it was -10.7% (active); in the assay with UACC-257 melanoma, 43.8%; in the assay on M14 melanoma, 10.9%; with HCT-15 colon, 7.73% (active); in the assay on HT29 colon, -24.2% (active). The growth is 5.18% (active) in the assay with SNB-75 CNS; 32.8% in the assay on SNB-19 CNS; 13.7% in the assay on U251 CNS; 26.5% in the assay on PC-3 prostate; -38.6% (active) in the assay with SK-MEL-5 melanoma; 11.4% in the assay on UACC-62 melanoma. For the same compound, the growth with LOX IMVI melanoma was -45.1% (active); with SK-MEL-28 melanoma, 39.7%.

Regarding `Cc1nn(-c2ccccc2)c2ncn(CC(=O)N/N=C/c3ccccc3O)c(=O)c12`, the growth in the assay on DU-145 prostate was 51.6%; in the assay on K-562 leukemia, 26.5%; in the assay with MALME-3M melanoma it was 55.9%; in the assay on MDA-MB-231 breast, 35.9%; in the assay with RXF 393 renal it was 42.2%; in the assay with SF-268 CNS, 38.9%. For the same compound, the growth is 24.9% in the assay with SF-295 CNS; 46.7% in the assay on SF-539 CNS; 54.9% with UACC-257 melanoma; 45.2% in the assay with M14 melanoma; 20.8% in the assay on HCT-15 colon; 28.2% in the assay with HT29 colon. The growth with SNB-75 CNS is 76.1%; in the assay on SNB-19 CNS, 57.1%; in the assay with U251 CNS, 40.2%; with PC-3 prostate, 43.3%; in the assay on SK-MEL-5 melanoma, 28.9%; in the assay with UACC-62 melanoma it was 34.3%. Also, the growth was 10.4% in the assay on LOX IMVI melanoma and 66.9% in the assay on SK-MEL-28 melanoma.

With `CC(C)(C)OC(=O)N1CCC2(CC1)Oc1ccccc1[C@H]1CC(c3ccc(Br)cc3)=NN12`, the growth is 93.1% in the assay with DU-145 prostate; 36.1% in the assay with K-562 leukemia; 90% with MALME-3M melanoma; 63% in the assay on MDA-MB-231 breast; 86.2% in the assay with RXF 393 renal; 55.9% in the assay on SF-268 CNS. Also, the growth in the assay on SF-295 CNS was 52.5%; in the assay on SF-539 CNS it was 88.8%; in the assay with UACC-257 melanoma, 99.3%; in the assay on M14 melanoma, 87.3%; with HCT-15 colon, 59.1%; with HT29 colon it was 96.7%. Also, the growth is 72.8% in the assay with SNB-75 CNS; 78% with SNB-19 CNS; 82.8% in the assay with U251 CNS; 66.6% in the assay on PC-3 prostate; 76.2% in the assay on SK-MEL-5 melanoma; 41.3% with UACC-62 melanoma. Also, the results for the growth with LOX IMVI melanoma and in the assay with SK-MEL-28 melanoma were 54.2% and 113%, respectively.

In the case of `CC(C)(C)C(=O)C1CC(C#N)=C2C=Cc3c(ccc4ccccc34)N21` (stereo not given), the growth in the assay on DU-145 prostate is 102%; in the assay on K-562 leukemia it was 85.4%; in the assay on MALME-3M melanoma, 102%; in the assay with MDA-MB-231 breast, 80.7%; in the assay on RXF 393 renal, 91.8%; in the assay with SF-268 CNS, 83.1%. Besides, the growth in the assay with SF-295 CNS was 83.4%; with SF-539 CNS it was 67.4%; in the assay with UACC-257 melanoma, 84.7%; with M14 melanoma it was 105%; in the assay on HCT-15 colon, 88.3%; with HT29 colon, 90.4%. In addition, the growth was -5.13% (active) in the assay on SNB-75 CNS; 60.1% in the assay on SNB-19 CNS; 75.2% in the assay with U251 CNS; 80% with PC-3 prostate; 91.1% with SK-MEL-5 melanoma; 91.1% with UACC-62 melanoma. In addition, the figures for the growth in the assay with LOX IMVI melanoma and in the assay on SK-MEL-28 melanoma were 95.5% and 106%, respectively.

Turning to `COc1ccc(-c2cc(-c3cc(C(C)C)c(O)cc3C)nn2-c2ccc(S(N)(=O)=O)cc2)cc1`, the growth was 16.2% in the assay on DU-145 prostate; 13.6% with K-562 leukemia; 60.1% in the assay on MALME-3M melanoma; 27.9% in the assay with MDA-MB-231 breast; 26.7% with RXF 393 renal; 47.2% in the assay on SF-268 CNS. Moreover, the growth with SF-295 CNS was 19.8%; in the assay with SF-539 CNS, -28% (active); with UACC-257 melanoma, 60.5%; in the assay with M14 melanoma it was 42.8%; in the assay on HCT-15 colon, 3.06% (active); in the assay with HT29 colon it was 88.4%. Also, the growth in the assay with SNB-75 CNS is -0.16% (active); in the assay with SNB-19 CNS, 30%; in the assay with U251 CNS, 14.4%; in the assay on PC-3 prostate, 49.3%; in the assay on SK-MEL-5 melanoma it was 48.6%; with UACC-62 melanoma it was 21.5%. In addition, the growth with LOX IMVI melanoma is 22.6%; with SK-MEL-28 melanoma, 58.8%.

Take `CCCCCCCCc1ccc(C(=O)Nc2cccc(O)c2)cc1`: the growth is 80.1% in the assay on DU-145 prostate; 22.6% in the assay with K-562 leukemia; 77.1% in the assay with MALME-3M melanoma; 78.9% in the assay with MDA-MB-231 breast; 86.6% with RXF 393 renal; 93.1% in the assay on SF-268 CNS. Moreover, the growth is 75% in the assay on SF-295 CNS; 79.7% in the assay with SF-539 CNS; 79.3% in the assay on UACC-257 melanoma; 76.4% in the assay on M14 melanoma; 47.4% in the assay with HCT-15 colon; 78.7% in the assay with HT29 colon. For the same compound, the growth in the assay with SNB-75 CNS was 103%; in the assay with SNB-19 CNS, 83%; in the assay on U251 CNS, 77.5%; in the assay on PC-3 prostate, 52.4%; in the assay with SK-MEL-5 melanoma, 46.6%; in the assay on UACC-62 melanoma, 69.4%. Moreover, the growth in the assay on LOX IMVI melanoma was 64.7%; with SK-MEL-28 melanoma it was 83.4%.

On to `COc1ccc(CCC2NCCc3c(Br)c4c(c(OC)c32)OCO4)cc1` (stereo not given), for which the growth is 33.8% with DU-145 prostate; 6.12% (active) with K-562 leukemia; 23.4% with MALME-3M melanoma; 10.9% in the assay with MDA-MB-231 breast; -17.3% (active) with RXF 393 renal; 20.3% in the assay on SF-268 CNS. Moreover, the growth was 4.87% (active) with SF-295 CNS; -39.4% (active) in the assay with SF-539 CNS; 37.5% in the assay with UACC-257 melanoma; -30.7% (active) in the assay on M14 melanoma; 7.93% (active) in the assay with HCT-15 colon; 2.11% (active) with HT29 colon. Further, the growth in the assay on SNB-75 CNS was -4.42% (active); with SNB-19 CNS, 12.1%; in the assay on U251 CNS, 7.13% (active); in the assay on PC-3 prostate, 26.5%; in the assay with SK-MEL-5 melanoma, -17% (active); in the assay with UACC-62 melanoma it was -32.5% (active). Also, the growth in the assay with LOX IMVI melanoma is -27.5% (active); in the assay with SK-MEL-28 melanoma it was 1.12% (active).
